# Experimental data: PubChem BioAssay (NCI)
# Compounds without any hit were thinned out: in the full panel of roughly 83,000, 20% have a hit.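 96-well plates, one dose, 48 hours. Percent growth reported; active if below 10.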 Values without a mark were called inactive. Calls of active or inactive are those of the source.
# Tested on: MDA-MB-468 breast
# Test: NCI-60 one-dose screen, 48 h (100 = growth as untreated, 0 = no growth, -100 = all killed)
# Details: 10 µM unless noted
row,SMILES,growth
1,Cc1ccc(C(=O)c2ccc(CC(=O)N/N=C/c3cccc(O)c3O)n2C)cc1,54.9%
2,COc1ccc(C2C=C(c3ccc(Cl)c(Cl)c3)N=C3SC(C)=CN32)cc1OC (stereo not given),53.1%
3,CCCCCCCCCCNCCSS(=O)(=O)O,110%
4,CSc1nnc(-c2sc3nnc(-c4ccccc4)c(-c4ccccc4)c3c2O)o1,78.9%
5,OC(COCc1ccccc1)COCc1ccccc1,108%
6,CCc1ccc2c(c1)N(CCO)C1=C(C(=O)OC1)C2c1cccc(Cl)c1 (stereo not given),20.1%
7,COc1ccc2nc(NC(=O)/C(=C/c3cc(OC)c(OC)c(OC)c3)c3ccc(OC)c(OC)c3)sc2c1,109%
8,COc1cc2ncnc(-n3ncc4cc(NC(=O)Nc5ccccc5)ccc43)c2cc1OC,-67% (active)
9,CCOC(=O)c1sc(NC(=O)COc2cccc(/C=C3\Cc4ccc(Cl)cc4C3=O)c2)nc1C,118%
10,Cn1cc(-c2nc3c(F)cc4[nH]ncc4c3c3c2CCCC3)c(C(F)F)n1,52.9%
11,COc1cc(/C=C2\C(=O)Nc3ccc(Br)cc32)cc(OC)c1OC,16.9%
12,CCCOc1cc2ccccc2cc1C(=O)Nc1nc(NC)c2c(ccc3nccc32)[nH]1,-59.7% (active)
13,O=C(NC[C@H](O)CN1CCc2ccccc2C1)c1cc(NC2COC2)ncn1,115%
14,O=S(=O)(NCCCNc1nccc(-c2cn(-c3ccccc3)nc2-c2ccc(Cl)c(O)c2)n1)c1ccccc1,59.7%
15,CN1CCN(CCNc2nccc(-c3c(-c4cccc(O)c4)nc4sccn34)n2)S1(=O)=O,79.4%
